# In PubChem BioAssay:
# Active and inactive are the calls of the source. Unless noted, no rule for the calls is given here.
# How the values were obtained:
# [1] = test system: Wnt5a (protein binding on small-molecule microarray); experiment: small molecules binding Wnt5a protein – biophysical, small-molecule microarray, 635/667 nm fluorescence, primary screen (AID 1142); settings: 635 nm fluorescence, higher = more signal;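 also: fluorescence read at 667 nm with signal to noise per printed feature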
# [2] = ATP-based viability of Huh7 replicon cells – cell-based, CellTiter-Glo luminescence, basal, 48 h, cytotoxicity control for HCV replication inhibitor project, primary screen (AID 1143); settings: higher = more signal, called active from +8 up or from −8 down;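 also: Huh7 hepatoma cells carrying a hepatitis C replication reporter with no stimulus; test concentration not given here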
# [3] = Pseudomonas biofilm growth suppression – PAO1 strain, BacTiter-Glo luminescence, LB-PBS, primary screen (AID 1144); settings: P. aeruginosa PAO1 biofilm, 12 h, higher = more signal
# [4] = basal CRE-LacZ reporter activity in PC12 – cell-based, unstimulated, primary screen (AID 1145); settings: no forskolin, luminescence, 4.5 h, higher = more signal, called active from +8 up or from −8 down
# [5] = forskolin-driven CRE-LacZ activity in PC12 – cell-based, CRE-LacZ reporter, forskolin-stimulated, primary screen (AID 1146); settings: luminescence, 4.5 h, higher = more signal, called active from +8 up or from −8 down;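 also: PC12 cells with 6xCRE LacZ reporter stimulated by forskolin 10 µM; beta-galactosidase reporter signal reflecting CREB driven transcription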
# [6] = molecular target: Streptavidin (Streptomyces avidinii) (UniProt P22629); experiment: compounds binding control protein streptavidin – biophysical, small-molecule microarray, 635/667 nm fluorescence, artefact control for SMM compound annotation, primary screen (AID 1147); settings: higher = more signal;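 also: signal reflects streptavidin binding to arrayed compounds as a control protein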
# [7] = probe aInhba binding on compound microarray – biochemical, small-molecule microarray, 635/667 nm fluorescence, primary screen (AID 1148); settings: higher = more signal;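 also: score merges 667nm spot fluorescence with signal-to-noise for antibody binding to printed compounds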
# Torsin-1A (Homo sapiens) [8] = molecular target: Torsin-1A (Homo sapiens) (UniProt O14656); experiment: TOR1A wild-type binding on microarray – cell lysate, small-molecule microarray, lysate, 635/667 nm, primary screen (AID 1149); settings: COS7 hTOR1A-WT lysate, 635 nm fluorescence, higher = more signal
# Torsin-1A (Homo sapiens) [9] = molecular target: Torsin-1A (Homo sapiens) (UniProt O14656); experiment: torsin A mutant lysate binding on microarrays – cell lysate, small-molecule microarray, COS7 lysate, 635/667 nm fluorescence, primary screen (AID 1150); settings: COS7 hTOR1A mutant lysate, 635 nm fluorescence, higher = more signal;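 also: score pools 667 nm emission and signal to noise measuring lysate protein binding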
# [10] = test system: Sonic hedgehog protein (Shh); experiment: Sonic hedgehog microarray binding compounds – biochemical, small-molecule microarray, 635/667 nm fluorescence, primary screen (AID 1151); settings: 635 nm fluorescence, higher = more signal;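 also: Shh protein binding to compounds spotted on small-molecule microarray slides; score combines spot fluorescence intensity with signal-to-noise across triplicate slides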
# [11] = optical density shifts of acrAB sulA E. coli – strain DRC41, OD650, 48 h, E. coli filamentation inducer project, primary screen (AID 1152); settings: higher = more signal, called active from +8 up or from −8 down;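 also: E. coli MC1000 strain DRC41 lacking acrAB efflux pump and sulA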
# [12] = probe aLefty1 binding on compound microarray – biochemical, small-molecule microarray, 635/667 nm fluorescence, primary screen (AID 1153); settings: higher = more signal;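 also: score merges spot fluorescence with signal-to-noise ratio from the scanned slide images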
# [13] = plasmodial surface anion channel blockers, osmotic lysis – cell-based, P. falciparum Indochina, OD700, 1 h, primary screen (AID 1154); settings: P. falciparum Indochina infected RBC osmotic lysis, higher = more signal, called active from +8 up or from −8 down
# [14] = plasmodial surface anion channel blockers, osmotic lysis – cell-based, P. falciparum Indochina, OD700, 2 h, primary screen (AID 1155);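 also: lysis reports solute entry through the parasite surface anion channel PSAC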; settings: P. falciparum Indochina infected erythrocytes, higher = more signal, called active from +8 up or from −8 down
# [15] = changes in parasitized red cell lysis, either direction – P. falciparum Indochina, OD700, 3 h, PSAC antagonist project, primary screen (AID 1156); settings: P. falciparum-infected erythrocytes, osmotic lysis, higher = more signal, called active from +8 up or from −8 down
# [16] = plasmodial surface anion channel blockers, osmotic lysis – cell-based, P. falciparum Indochina, OD700, 18 h, primary screen (AID 1157); settings: P. falciparum Indochina infected erythrocytes, osmotic lysis OD700, 18 h; higher = more signal, called active from +8 up or from −8 down
# [17] = S6 kinase pathway phospho-S6 level changes – cell-based, A549, cytoblot, luminescence, serum-stimulated, primary screen (AID 1158); settings: 5 h, higher = more signal;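 also: serum-stimulated A549 lung adenocarcinoma cells; signal is phosphorylated S6 detected by cytoblot immunostaining with HRP secondary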
# [18] = molecular target: NADPH oxidase 2 (Homo sapiens) (UniProt P04839); experiment: compounds shifting NOX2 Amplex Red fluorescence – cell-based, HEK293-NOX2, PMA-stimulated, NOX inhibitor project, primary screen (AID 1159); settings: 45 min, higher = more signal, called active from +8 up or from −8 down; also: test concentration not given here
# [19] = molecular target: NADPH oxidase 4 (Homo sapiens) (UniProt Q9NPH5); experiment: compounds shifting NOX4 Amplex Red fluorescence – cell-based, HEK293-NOX4, tetracycline-induced, NOX inhibitor project, primary screen (AID 1160); settings: HEK293-NOX4, Amplex Red H2O2 fluorescence, 45 min; higher = more signal, called active from +8 up or from −8 down
# [20] = molecular target: NADPH oxidase 5 (Homo sapiens) (UniProt Q96PH1); experiment: compounds shifting NOX5 Amplex Red fluorescence – cell-based, HEK293-NOX5, NOX inhibitor project, primary screen (AID 1161); settings: HEK293-NOX5, ionomycin, 45 min, higher = more signal
# Chain of NADPH oxidase 5 (Homo sapiens) (Q96PH1 whole entry, looked up): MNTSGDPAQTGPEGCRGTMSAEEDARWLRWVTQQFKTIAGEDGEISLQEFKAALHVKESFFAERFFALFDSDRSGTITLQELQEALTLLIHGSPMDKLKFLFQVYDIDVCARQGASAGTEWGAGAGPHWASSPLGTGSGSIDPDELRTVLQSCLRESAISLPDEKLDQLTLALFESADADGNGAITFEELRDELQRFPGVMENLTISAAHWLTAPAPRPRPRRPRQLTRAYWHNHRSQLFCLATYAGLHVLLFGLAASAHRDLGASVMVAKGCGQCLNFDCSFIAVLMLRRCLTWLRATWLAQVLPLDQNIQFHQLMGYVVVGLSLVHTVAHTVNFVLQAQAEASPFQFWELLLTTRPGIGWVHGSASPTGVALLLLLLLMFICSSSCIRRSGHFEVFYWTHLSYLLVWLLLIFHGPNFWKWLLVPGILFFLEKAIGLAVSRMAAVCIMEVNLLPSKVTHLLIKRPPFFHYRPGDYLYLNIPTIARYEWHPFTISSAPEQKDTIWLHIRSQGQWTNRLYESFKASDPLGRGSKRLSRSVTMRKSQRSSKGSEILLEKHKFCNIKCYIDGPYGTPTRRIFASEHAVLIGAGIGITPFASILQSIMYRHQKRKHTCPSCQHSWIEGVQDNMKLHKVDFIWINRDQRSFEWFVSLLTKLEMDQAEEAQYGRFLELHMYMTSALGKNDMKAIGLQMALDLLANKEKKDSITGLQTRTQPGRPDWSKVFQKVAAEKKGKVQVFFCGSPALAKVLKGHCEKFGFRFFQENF
# Chain of NADPH oxidase 2 (Homo sapiens) (P04839 whole entry, looked up): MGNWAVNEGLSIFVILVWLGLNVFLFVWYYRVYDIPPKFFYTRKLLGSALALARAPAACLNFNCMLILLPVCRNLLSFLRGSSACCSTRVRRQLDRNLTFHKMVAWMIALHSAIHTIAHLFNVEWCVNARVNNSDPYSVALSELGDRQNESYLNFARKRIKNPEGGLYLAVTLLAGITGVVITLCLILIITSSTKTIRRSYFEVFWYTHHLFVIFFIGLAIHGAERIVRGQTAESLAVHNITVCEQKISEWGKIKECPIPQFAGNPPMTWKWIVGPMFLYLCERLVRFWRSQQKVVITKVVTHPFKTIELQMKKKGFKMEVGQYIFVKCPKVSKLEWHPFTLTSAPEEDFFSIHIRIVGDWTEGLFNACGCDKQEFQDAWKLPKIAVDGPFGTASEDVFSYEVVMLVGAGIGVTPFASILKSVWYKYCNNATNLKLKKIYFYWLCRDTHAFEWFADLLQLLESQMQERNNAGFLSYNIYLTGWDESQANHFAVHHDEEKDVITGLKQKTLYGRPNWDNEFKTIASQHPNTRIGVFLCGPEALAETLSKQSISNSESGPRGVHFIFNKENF
# Chain of Torsin-1A (Homo sapiens) (O14656 whole entry, looked up): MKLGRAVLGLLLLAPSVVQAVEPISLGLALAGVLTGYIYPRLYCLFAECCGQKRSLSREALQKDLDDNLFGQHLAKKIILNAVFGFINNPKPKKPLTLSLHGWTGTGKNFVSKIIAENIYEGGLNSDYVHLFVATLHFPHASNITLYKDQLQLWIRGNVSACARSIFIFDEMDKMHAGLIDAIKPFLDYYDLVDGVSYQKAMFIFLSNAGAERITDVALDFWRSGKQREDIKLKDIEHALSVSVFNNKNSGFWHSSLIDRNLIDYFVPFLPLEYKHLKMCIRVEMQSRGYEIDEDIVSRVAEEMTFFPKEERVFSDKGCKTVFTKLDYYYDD
# Chain of NADPH oxidase 4 (Homo sapiens) (Q9NPH5 whole entry, looked up): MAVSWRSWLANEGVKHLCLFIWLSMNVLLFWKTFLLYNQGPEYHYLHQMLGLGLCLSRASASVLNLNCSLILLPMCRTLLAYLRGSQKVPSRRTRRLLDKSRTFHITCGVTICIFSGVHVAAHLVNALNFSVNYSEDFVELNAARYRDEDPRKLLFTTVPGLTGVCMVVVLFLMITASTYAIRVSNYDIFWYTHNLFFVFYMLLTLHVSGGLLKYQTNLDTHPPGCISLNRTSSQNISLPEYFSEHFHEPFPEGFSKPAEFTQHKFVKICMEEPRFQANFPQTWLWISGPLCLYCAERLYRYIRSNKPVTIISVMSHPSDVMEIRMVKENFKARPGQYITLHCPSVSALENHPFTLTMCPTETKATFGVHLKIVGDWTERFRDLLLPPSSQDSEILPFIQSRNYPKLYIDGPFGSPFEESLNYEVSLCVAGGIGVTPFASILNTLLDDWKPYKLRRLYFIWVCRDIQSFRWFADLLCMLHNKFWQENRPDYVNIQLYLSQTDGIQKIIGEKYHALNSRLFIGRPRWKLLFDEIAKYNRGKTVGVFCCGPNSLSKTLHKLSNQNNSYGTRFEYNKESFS
# Chain of Streptavidin (Streptomyces avidinii) (P22629 whole entry, looked up): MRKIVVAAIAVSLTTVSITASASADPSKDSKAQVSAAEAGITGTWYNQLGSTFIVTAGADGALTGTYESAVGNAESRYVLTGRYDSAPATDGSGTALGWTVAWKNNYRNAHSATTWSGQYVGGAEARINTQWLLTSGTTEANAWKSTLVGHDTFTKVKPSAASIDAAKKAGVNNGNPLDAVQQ
SMILES,composite z-score [1],z-score [2],z-score [3],z-score [4],z-score [5],composite z-score [6],composite z-score [7],composite z-score (Torsin-1A (Homo sapiens) [8]),composite z-score (Torsin-1A (Homo sapiens) [9]),composite z-score [10],z-score [11],composite z-score [12],z-score [13],z-score [14],z-score [15],z-score [16],z-score [17],z-score [18],z-score [19],z-score [20]
O=C1NC(=O)C2C1C=CC(C(O)c1ccc([N+](=O)[O-])cc1)N2Nc1ccccn1 (stereo not given),-0.0851,1.06 (inactive),-0.295 (inactive),-0.133 (inactive),-0.728 (inactive),-0.115,-0.0059,0.419,-0.306,-0.371,-0.55 (inactive),-0.112,0.406 (inactive),0.74 (inactive),0.067 (inactive),0.581 (inactive),-0.466,-0.728 (inactive),-2.61 (inactive),-1.96
COC(=O)[C@@]1(Cc2ccccc2)[C@H]2c3cc(C(=O)N(C)C)n(Cc4ccc(S(C)(=O)=O)cc4)c3C[C@H]2CN1C(=O)c1ccccc1,0.493,-1.6 (inactive),-0.361 (inactive),0.39 (inactive),1.02 (inactive),2.48,0.496,-0.178,1.13,-0.68,-1.77 (inactive),0.71,1.5 (inactive),0.542 (inactive),1.95 (inactive),0.814 (inactive),0.393,1.12 (inactive),-2.78 (inactive),-2.6
O=C(NC1CC1)[C@@H]1c2ccccc2C(=O)N(CC23CC4CC(CC(C4)C2)C3)[C@H]1c1ccc(CO)cc1,0.659,-1.29 (inactive),-0.88 (inactive),0.0026 (inactive),-0.049 (inactive),0.189,0.0697,0.197,0.833,1.88,0.268 (inactive),0.284,1.56 (inactive),0.464 (inactive),1.48 (inactive),0.181 (inactive),0.268,0.507 (inactive),0.157 (inactive),0.412
CC(C)[Si](C#CCCc1ccccc1)(O[C@H](c1ccccc1)c1cn(Cc2ccccc2)nn1)C(C)C,0.21,-1.12 (inactive),-0.778 (inactive),-0.0989 (inactive),-0.105 (inactive),1.61,-0.179,0.5,0.484,0.814,1.09 (inactive),0.188,1.36 (inactive),0.308 (inactive),-0.329 (inactive),0.53 (inactive),0.534,-0.967 (inactive),-0.899 (inactive),-3.17
CC(C)C(CO)N1C(=O)[C@@H]2C3C(=O)OCCC/C=C\[C@H]3OC23C=CCN(Cc2ccccc2)C(=O)[C@@H]13 (stereo not given in full),0.0204,-0.294 (inactive),2.31 (inactive),0.601 (inactive),0.312 (inactive),-1.14,0.0212,0.662,0.825,0.855,0.83 (inactive),-0.0035,1.12 (inactive),0.405 (inactive),1.12 (inactive),0.503 (inactive),0.186,1.25 (inactive),0.838 (inactive),2.26
COc1ccc(C(=O)Nc2cccc(CN3C(=O)[C@@]4(O[C@@H](CC(=O)N5CCC[C@H]5CO)[C@H]([Si](C)(C)c5ccc(OC)cc5)[C@H]4C)c4ccccc43)c2)cc1,0.107,-4.18 (inactive),-0.601 (inactive),1.69 (inactive),-1.55 (inactive),0.621,-0.0454,0.313,1.15,1.26,-0.184 (inactive),-0.06,4.51 (inactive),1.32 (inactive),0.691 (inactive),0.696 (inactive),1.31,1.24 (inactive),0.982 (inactive),4.72
O=C1C[C@@](C(=O)NC2CC2)(c2ccc([N+](=O)[O-])cc2)[C@@H](c2ccc(CO)cc2)N1C1CCCCC1,0.755,-5.6 (inactive),-2.4 (inactive),0.118 (inactive),-0.0595 (inactive),-0.124,-0.212,-0.204,0.466,2.18,1.25 (inactive),0.345,1.97 (inactive),-0.0047 (inactive),0.736 (inactive),-0.115 (inactive),3.97,-1.06 (inactive),-3.7 (inactive),-5.08
Cc1ccc(N2C(=O)c3ccccc3[C@](C)(C(=O)NCCCN(C)C)[C@@H]2c2ccc(CO)cc2)nc1,-0.169,0.368 (inactive),0.414 (inactive),0.0279 (inactive),0.64 (inactive),-0.0986,-0.0983,-1.38,-1.27,-1.01,-0.666 (inactive),-0.0058,1.23 (inactive),0.0681 (inactive),0.386 (inactive),-0.135 (inactive),-0.0873,0.627 (inactive),0.631 (inactive),0.199
O=C1O[C@H](c2ccccc2)[C@H](c2ccccc2)N2[C@H]1[C@@H](C(=O)N1CCN(c3ncccn3)CC1)[C@]1(C(=O)Nc3ccc(C#CCCO)cc31)[C@H]2c1ccc(O)cc1,0.313,-0.522 (inactive),-0.218 (inactive),0.0653 (inactive),0.253 (inactive),1.05,0.0111,0.161,0.0065,0.429,-0.951 (inactive),0.208,1.28 (inactive),0.436 (inactive),1.2 (inactive),0.0991 (inactive),0.201,0.84 (inactive),0.722 (inactive),1.41
